# Compounds with a hit are over-represented: about 2.3% of the library has one in this group of screens.
# M1 PAM parental: counter-screen for M1 PAMs: effect in parental CHO-K1 cells; AID 602247; 360,000 tested, 0.02% active; ATP EC20, Fluo-8 calcium fluorescence; 0% at ATP EC20, 100% at ATP max; activation, % at 3 µM;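 active means activation above the run cutoff, the mean activation of all test compounds plus 3 SD, cut at about 40% in these data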;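 further: peak over basal fluorescence ratio in a 140 s read after ATP addition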
# CHRM1 agonist: human M1 muscarinic receptor agonism | P11229 | AID 588814 | 360,000 tested, 0.33% active | CHO-K1 hM1, Fluo-8 calcium fluorescence, agonist mode; 0% DMSO, 100% acetylcholine EC100 | activation, % at 3 µM;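 active means activation above the run's mean compound activation plus 3 SD, cut at about 16% in these data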;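 further: peak over basal fluorescence ratio within a 140 s kinetic read after compound addition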
# Target sequence (P11229 whole entry, looked up): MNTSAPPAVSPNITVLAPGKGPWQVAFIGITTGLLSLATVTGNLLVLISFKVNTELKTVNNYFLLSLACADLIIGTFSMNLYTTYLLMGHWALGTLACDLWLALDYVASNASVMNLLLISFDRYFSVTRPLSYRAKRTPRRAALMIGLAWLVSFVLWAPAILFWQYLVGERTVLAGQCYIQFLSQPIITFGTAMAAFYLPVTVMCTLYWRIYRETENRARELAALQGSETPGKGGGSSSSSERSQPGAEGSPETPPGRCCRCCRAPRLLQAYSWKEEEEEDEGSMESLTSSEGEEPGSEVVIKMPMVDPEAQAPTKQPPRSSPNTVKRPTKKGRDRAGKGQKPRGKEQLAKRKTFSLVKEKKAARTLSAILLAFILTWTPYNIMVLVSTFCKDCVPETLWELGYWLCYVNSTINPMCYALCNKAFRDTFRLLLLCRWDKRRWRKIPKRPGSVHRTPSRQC
# CHRM1 antagonist: human CHRM1 antagonism; P11229; inhibition, % at 3 µM; 360,000 tested, 1.3% active; CHO-K1 hM1, Fluo-8 calcium fluorescence, ACh EC80 antagonist; AID 588852;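 active means percent inhibition above its own plate's cutoff, namely the mean of that plate's compound wells plus 3 SD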;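 further: peak over basal fluorescence ratio during 140 s after agonist addition; 0% = ACh EC80 plus DMSO and 100% = DMSO alone without agonist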
# CHO-K1 Ca ag: nonselective activator or artifact in parental CHO-K1 cells; Fluo-8 calcium fluorescence; scaled to maximal ATP response, vehicle zero; activation, % at 3 µM; 360,000 tested, 0.48% active; AID 602248; in the data active means activation above about 15%;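 further: untransfected CHO-K1 host cells lacking M1 receptor as counterscreen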
# CHRM1 PAM: human CHRM1 positive allosteric modulation; CHO-K1 hM1, Fluo-8 calcium fluorescence, ACh EC20; 0% = ACh EC20, 100% = maximal ACh; activation, % at 3 µM; 360,000 tested, 0.088% active; AID 588819; in the data active means activation above about 19%, passing the limit was not always enough
# CHO-K1 Ca antag: counter-screen for M1 antagonists: effect in parental CHO-K1 cells; ATP-induced calcium, Fluo-8 fluorescence; inhibition, % at 3 µM; 360,000 tested, 0.6% active;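 active means inhibition above a per-plate cutoff, the plate's mean sample inhibition plus 3 SD, cut at about 24% in these data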;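 further: 0% = DMSO plus EC80 ATP and 100% = DMSO alone without ATP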
# An asterisk follows results filed as active.
SMILES,M1 PAM parental,CHRM1 agonist,CHRM1 antagonist,CHO-K1 Ca ag,CHRM1 PAM,CHO-K1 Ca antag
Cc1cccc(-c2ncc(CN3CCN(CC(C)C)C(CCO)C3)cn2)c1 (stereo not given),-6,-9,4,0,-4,3
CC(C)=CCN1CCN(C/C(Cl)=C/c2ccccc2)CC1CCO (stereo not given),17,-6,0,3,-15,-10
COc1ccc(OC)c(NC(=O)CCCCCn2nnc3ccccc3c2=O)c1,-9,-3,-2,3,4,7
CC1CCN(c2c(NCC3CCC(C(=O)N4CCCCC4)CC3)c(=O)c2=O)CC1 (stereo not given),-7,-2,21,0,-8,28*
CN(Cc1ccccc1OCCO)CC1CCCN(CCc2ccc(Cl)cc2)C1 (stereo not given),-8,-9,51*,1,-28,13
CC1CCN(c2nc3ccccc3n2CC(=O)c2ccccc2)CC1,3,-5,67*,0,-23,1
CC(C)CC(=O)Nc1ccc(C(=O)COC(=O)C2CCC2)cc1,-21,-3,2,1,3,6
Cc1cc(C(=O)CSc2nc3ccccc3c(=O)[nH]2)c(C)n1CC1CCCO1 (stereo not given),2,-2,25,17*,-10,24*
S=c1[nH]nc(-c2ccncc2)n1/N=C/C=C/c1ccco1,14,-4,4,0,5,3
CCN(CC)c1ccc(C2C(C(=O)OCCOC(C)C)=C(C)NC3=C2C(=O)CCC3)cc1 (stereo not given),-8,-6,90*,0,-23,19
CSc1nc2c(cc1C#N)CCCCC2,-14,-8,30*,0,-26,17
COc1ccc(-c2cc(-c3nc4ccccn4c3NCc3ccccc3)ccc2OC)cc1,-22,4,87*,11,-32,52*
COCc1ccc(CN2CCC(n3nccc3NC(=O)CCOc3ccccc3)CC2)o1,-5,-4,2,7,2,1
O=C(NNC(=S)NC(=O)c1ccc(F)cc1)c1ccncc1,5,-1,1,1,-4,-4
CC(O)(c1ccc(F)c(F)c1)c1nc(-c2ccncc2)cs1 (stereo not given),-13,-3,4,5,-5,13
OCCC1CN(C/C(Cl)=C/c2ccccc2)CCN1C1CCCC1 (stereo not given),-4,-15,22*,0,-30,3
Cc1ccc(OCC(=O)Nc2ccc(N3CCCC3)cc2)cc1C,6,-9,21,0,-22,-7
N#C/C(=N\Nc1ccc(Cl)cc1)C(N)=S,-22,7,13,11,-3,25*
CCCN(C(=O)CSCc1ccccc1C)c1c(N)n(Cc2ccccc2)c(=O)[nH]c1=O,11,5,-27,1,26*,-12
Cc1onc(-c2c(Cl)cccc2Cl)c1C(=O)N=C(N)N1CC(C)OC(C)C1 (stereo not given),-5,-3,3,2,0,0
Cc1cccn2c(=O)nc(SCC(=O)c3ccccc3)nc12,-3,1,-14,1,16,-3
C/C(=N\NC(=O)c1cccnc1)c1ccc(OC2OCCOC2Oc2ccc(/C(C)=N/NC(=O)c3cccnc3)cc2)cc1 (stereo not given),-14,-7,-2,0,6,8
Cc1onc(-c2ccccc2)c1C(=O)Nc1nnc(CC(C)C)s1,21,-9,-4,1,3,-15
CCN(C[C@H]1N[C@@](Cc2ccccc2)(C(=O)OC)[C@H]2C(=O)N(C)C(=O)[C@@H]12)C(=O)C1CCCCC1,-9,1,-10,0,9,26*
CN(C)C1(CNC(=S)Nc2ccccc2C(F)(F)F)CCCCC1,15,50*,6,2,-6,-7
SMILES,M1 PAM parental,CHRM1 agonist,CHRM1 antagonist,CHO-K1 Ca ag,CHRM1 PAM,CHO-K1 Ca antag
CN(C)CCCOC(=O)c1ccc(Cl)cc1Cl,8,-6,-4,0,8,-6
O=C(C1CCC(CNS(=O)(=O)c2cccc3nsnc23)CC1)N1CC=C(c2ccccc2)CC1 (stereo not given),-10,-2,23,1,-6,26*
OCCC1CN(Cc2c(F)cccc2Cl)CCN1C1CCCC1 (stereo not given),4,-8,57*,2,-25,12
O=C(CCS(=O)(=O)c1ccc(Br)cc1)Nc1ccccn1,-16,0,19,1,-11,24*
C(=N\Nc1nc(-c2ccccc2)cs1)/c1ccncc1,22,-12,-6,1,9,-9
Cc1csc(SC(C)c2nc3scc(-c4ccccc4)c3c(=O)[nH]2)n1 (stereo not given),25,-1,5,5,-4,-12
CCC(C)c1ccccc1OCCOCCN1CCCC1 (stereo not given),24,-8,18,3,-17,-12
O=C(NCC1CCCCC1)c1csc([C@@H]2C[C@H](O)[C@@H](CO)O2)n1,-2,1,-9,3,10,15
COc1cccc(-c2nn(C)c3sc(C(=O)N4CCOCC4)cc23)c1,-7,-1,3,1,1,10
COCCNCC(=O)Nc1nc(C)cs1,2,-3,-8,1,8,-1
Cc1cc(C)c(NC(=O)CNC(=O)c2ccccc2OCc2c(C)noc2C)c(C)c1,-11,-4,-11,0,6,9
COc1cc(C(=O)NNC(=S)NC(=O)c2ccccc2C)cc(OC)c1OC,6,14,-2,24*,0,6
CCCC(O)(CCN1CCCCC1)c1ccc(OCC)cc1 (stereo not given),-5,-12,16,1,-16,5
CCCCNC(=O)Cc1coc2ccc3ccccc3c12,-4,-1,1,0,10,27*
C[C@@H]1CN([C@@H](C)CO)C(=O)CCCn2nncc2CO[C@H]1CN(C)S(=O)(=O)c1ccccc1F,8,-2,5,1,1,-13
O=C(NC(=S)Nc1ccc2c(c1)OCCO2)c1cccc(Br)c1,33,-6,-4,6,1,-7
CN(C)/C=N/c1cnc(C(=O)c2ccc(Cl)cc2)n1C,-6,-1,10,0,26*,7
COc1ccc(N=C2SC(C(=O)N3CCN(c4ccccc4)CC3)CC(=O)N2C)cc1 (stereo not given),0,-3,-7,0,0,0
Cc1ccc(S(=O)(=O)NCCc2ccncc2)cc1C,13,-11,2,18*,-3,11
Cc1ccccc1OCC(=O)Nc1ccc2c(c1)C(=O)N(CCC(=O)O)C2=O,-14,8,-17,0,26*,-5

# Screening data from PubChem.
